Bioassay records as filed in PubChem BioAssay.
DRD3 agonist – activates the human D3 dopamine receptor. P35462. D3R DiscoveRx beta-arrestin cells, luminescence, 90 min. max activation, %. 0.58% of 410,000 active. AID 652048; in the data active = max activation above about 30%; note: 0% is about no effect
Target sequence (P35462 whole entry, looked up): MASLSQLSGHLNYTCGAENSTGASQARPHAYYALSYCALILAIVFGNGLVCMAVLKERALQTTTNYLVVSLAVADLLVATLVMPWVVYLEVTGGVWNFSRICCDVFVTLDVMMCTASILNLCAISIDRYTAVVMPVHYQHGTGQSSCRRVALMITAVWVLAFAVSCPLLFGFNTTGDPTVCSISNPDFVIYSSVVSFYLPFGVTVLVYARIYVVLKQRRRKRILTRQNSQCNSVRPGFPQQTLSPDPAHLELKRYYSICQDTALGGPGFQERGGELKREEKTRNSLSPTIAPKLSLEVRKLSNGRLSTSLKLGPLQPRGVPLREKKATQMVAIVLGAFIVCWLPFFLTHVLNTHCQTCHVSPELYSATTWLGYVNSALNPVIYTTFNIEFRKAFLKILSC
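Agonist mode: compounds and dopamine controls were applied to plated cells for 90 min at 37 degrees C after an overnight attachment at 1500 cells/well. Luminescent read-out followed 30 - 60 minutes at room temperature with DiscoveRx detection reagent.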
IL-1B inflam inh – inhibitors of inflammasome signaling (IL-1 beta secretion); 4.7% of 360,000 active; activity change, % at 57.5 µM; THP-1 LPS/ATP IL-1B secretion, AlphaLISA, 16 h; hits give low values; in the data active = activity change below about -50%; inconclusive = mostly about -30% to -49%; note: % is set by controls: 0 for no effect and ±100 for the full control effect
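Secreted IL-1B measured by AlphaLISA bead assay after 16 h compound exposure of THP-1 cells; compounds (final up to 57.5 uM) added 1 h before LPS (250 ng/mL) and ATP (1.25 mM) stimulation; lower signal means less secretion.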
TDP1 cell noCPT – qHTS for Inhibitors of human tyrosyl-DNA phosphodiesterase 1 (TDP1): qHTS in cells in absence of CPT | DT40 Tdp1-/- hTDP1 cells, no CPT, ATP luminescence, 48 h | Potency, µM (titrated, usually from 46.2 µM), for the others: at the highest dose activity change, negative = growth inhibition, most hits filed as inhibitors | 15% of 420,000 active | AID 686978, 2013; note: potency is the fitted concentration of half-maximal effect; % is set by controls: 0 for no effect and ±100 for the full control effect; nearly all actives have a fitted effect of over 55% in size
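Luminescent ATP content (CellTiter-Glo) served as the growth readout. Knockout chicken DT40 cells expressing human TDP1 were exposed to compounds without camptothecin for a minimum 48 hr at 37 °C.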
ClpP mod – qHTS Assay for Activators of ClpP; 1.9% of 340,000 active; Potency, µM (titrated, usually from 57.5 µM), inactives show top-dose activity change, negative = active; purified B. subtilis ClpP, FRET peptide cleavage, 20 min; AID 651965, 2013; ATP-dependent Clp protease proteolytic subunit (Bacillus subtilis (strain 168)), P80244; active = well fitted falling curve with a large enough effect; inconclusive = small, poorly fitted or top-dose-only effect; inactive = no such curve, though single readings can be large or run the other way; note: potency is the fitted concentration of half-maximal effect; the source files actives as falling curves though it sought activators and does not explain the sign; nearly all actives have a fitted effect of over 65% in size
Target sequence (P80244 whole entry, looked up): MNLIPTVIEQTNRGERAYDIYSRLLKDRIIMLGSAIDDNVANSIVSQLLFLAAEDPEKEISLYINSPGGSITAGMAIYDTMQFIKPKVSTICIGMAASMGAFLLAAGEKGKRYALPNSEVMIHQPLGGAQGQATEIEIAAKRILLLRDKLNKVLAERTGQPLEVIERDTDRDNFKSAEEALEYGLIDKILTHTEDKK
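ClpP 10 microg/mL final, pH 8 Tris/KCl buffer with BSA, glycerol, Tween-20; compound pinned in; FRET-FV substrate; RT 20 min; Ex320/Em430; ΔFRET vs ADEP 5.8 microM, DMSO, no enzyme.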
DT40 TDP1 CPT – growth inhibition of DT40 Tdp1-/-;hTDP1 cells with camptothecin (screen for TDP1 inhibitors); chicken DT40 Tdp1-/-;hTDP1 cells + 20 nM CPT, ATP luminescence, 48 h; Potency, µM (series often up to 46.2 µM), without a hit: top-dose activity change, negative = growth inhibition, actives largely listed as inhibitors; 12% of 420,000 active; note: potency is the fitted concentration of half-maximal effect; % is set by controls: 0 for no effect and ±100 for the full control effect; nearly all actives have a fitted effect of over 55% in size
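Chicken DT40 Tdp1-/- cells complemented with human TDP1, 400 cells/well, exposed to compounds plus 20 nM camptothecin for at least 48 h at 37 C; viability read as ATP content by CellTiter-Glo luminescence.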
DRD3 antagonist – D3 dopamine receptor (human) antagonism. AID 652054. max response, negative = inhibition, %. 2.5% of 360,000 active. D3R cells, DiscoveRx beta-arrestin luminescence, antagonist mode; hits give low values; in the data active = max response below about -50%; inconclusive = no clear call, values can overlap the other calls; note: % is set by controls: 0 for no effect and ±100 for the full control effect
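Cells plated overnight at 1500 cells/well, then exposed to library compounds with dopamine controls for 90 minutes at 37 degrees C. DiscoveRx reagent added for 30–60 minutes at room temperature; luminescence read, quantitative HTS format.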
Numbers without * were called inactive; i = inactive; ? = inconclusive; · = no result shown. In the library only some 21% were active in any assay of this set; here they are far more common. Unless noted, calls come from the whole dose curve; as a rule, active = well fitted inhibition curve with a large enough effect; inconclusive = small, poorly fitted or top-dose-only effect; inactive = flat fitted curve, though single readings scatter.

SMILES	DRD3 agonist	IL-1B inflam inh	TDP1 cell noCPT	ClpP mod	DT40 TDP1 CPT	DRD3 antagonist
CN(Cc1ccccc1)C(=O)COC(=O)c1ccc(Cl)cc1N	0	1	?	·	10µM*	-17
CS(=O)(=O)Nc1cccc(-c2ccc3ncnc(Nc4ccc(F)cc4)c3c2)c1	·	·	?	·	18µM*	·
Cc1csc(NC(C)c2nc3cc(Cl)c(N4CCCCC4)cc3n2CCOCCO)n1 (configuration not stated)	3	-19	?	3%	?	21
CN(Cc1ccc(C(C)(C)C)cc1)Cc1cccc2ccccc12	-11	·	?	·	?	·
CCOc1ccc(Oc2ccccc2NC(=O)CN2C(=O)NC3(CCCC3)C2=O)cc1	-1	0	?	1%	?	5
NC(=O)c1ccc(SCC(=O)OCC(=O)NCc2ccco2)c([N+](=O)[O-])c1	-1	14	13%	-8%	18%	3
COc1ccc(C(=O)NCCc2nc3cc([N+](=O)[O-])ccc3n2C)cc1	-21	0	?	-12%	-16%	-113*
O=C(N=NC(=O)c1ccc2c(O)n(CC3CCCO3)c(O)c2c1)c1cccnc1 (configuration not stated)	0	1	3%	0%	12%	4
CCN1C(=O)[C@H]2[C@@H](c3ccc(C)cc3)N3C(=O)N(c4ccc(C)cc4)C(=O)[C@@]3(CC)[C@H]2C1=O	-19	4	-16%	-1%	-6%	?
O=C(O)[C@H](O)c1ccccc1	-14	·	-4%	·	-1%	·
CCN1CCCC1CNC(=O)c1cnn(-c2nccc(-c3cc(OC)ccc3OC)n2)c1C (configuration not stated)	·	·	-23%	·	10%	·
CC(C)CC(=O)Nc1ccccc1OCc1cc(=O)n2ccccc2n1	0	·	-19%	?	?	·
CCOc1ccccc1NC(=O)C(Cc1ccccc1)NS(=O)(=O)c1ccc2c(c1)oc(=O)n2C (configuration not stated)	0	·	8%	0%	?	·
CCCOc1ccc(C(=O)Nc2ccc(NC(=O)c3ccccc3)c(C)c2)cc1	1	·	16µM*	14%	?	·
COc1ccc(C(=O)NCCn2cc(SCC(=O)Nc3ccc4c(c3)OCCO4)c3ccccc32)cc1	5	·	21µM*	0%	?	·
C=C(C)COc1ccc(-c2nc(N)ncc2-c2ccc(Br)cc2)c(O)c1	6	0	?	-1%	?	11
CCOc1ccc(/C=N/O)cc1	4	9	1%	0%	4%	?
CCOC(=O)c1cc(-c2ccc(C)cc2)n(CCC(=O)NCCCOC)c1C	-1	-5	-13%	1%	-22%	-1
CCOC(=O)C1(C)NC(c2ccccc2F)C2C(=O)N(c3cccc(C(C)=O)c3)C(=O)C21 (configuration not stated)	-2	13	18µM*	-1%	23µM*	1
Cc1cc(N2CCN(c3cccc(C)c3C)CC2)n2nc(C)c(-c3ccc(Cl)cc3)c2n1	1	·	1%	?	-9%	·
CC(C)CN(C(=O)COc1ccc(C(C)(C)C)cc1)C1CCS(=O)(=O)C1 (configuration not stated)	1	12	23µM*	1%	-29%	27
COCCCn1c(SCC(=O)NC2CCCC2)nnc1-c1ccncc1	0	-1	4%	·	18%	-2
COc1cc(-c2ccc3c(=O)c4ccccc4n(C)c3c2)cc(OC)c1OC	68*	?	12µM*	4%	16µM*	149
O=C(CCCN1C(=O)/C(=C\c2ccccc2)SC1=S)Nc1ccc(C(=O)O)cc1	-6	6	-26%	·	-3%	-2
COc1ccc(-c2ccc(CN3C(C)C(=O)N(Cc4cn(Cc5ccco5)nn4)CCS3(=O)=O)cc2)cc1 (configuration not stated)	-2	6	23µM*	-3%	21µM*	23
SMILES	DRD3 agonist	IL-1B inflam inh	TDP1 cell noCPT	ClpP mod	DT40 TDP1 CPT	DRD3 antagonist
CCOc1cc(/C=C(\C#N)c2[nH]nc(N)c2C#N)ccc1O	6	-65*	10µM*	-2%	?	8
COc1ccccc1-c1cc(=O)c2c(O)ccc([N+](=O)[O-])c2o1	0	14	5.2µM*	0%	3.7µM*	1
COc1ccc(-n2cc(-c3ccc(OC)c(OC)c3)[nH]c2=S)cc1	0	-1	?	-23%	-4%	-21
COc1ccc(C2(c3ccc(OC)cc3)NC(=O)N(CC(=O)NC3CCCC3)C2=O)cc1	5	5	6%	0%	-3%	-1
O=C(NCc1ccc(Cl)cc1)N1CCN(Cc2ccccc2)CC1	-2	-21	?	-2%	23µM*	-3
Cc1cc(NC(=O)COC(=O)C2CCN(S(=O)(=O)c3ccccc3)CC2)c([N+](=O)[O-])cc1C	-4	i	-11%	-4%	18%	10
CCOC(=O)c1cc(-c2ccccc2)n(CCC(=O)NCCc2cccc(C)c2)c1C	-9	·	?	-5%	16µM*	·
NC(=O)c1ccccc1NC(=O)Nc1cccc(Cl)c1	1	-1	?	-11%	12µM*	-6
CC(O)(c1ccccc1)c1nc(-c2cccc(C#N)c2)cs1 (configuration not stated)	2	2	?	0%	?	27
CC(NC(=S)Nc1ccc(OC(F)F)cc1OC(F)F)C(C)(C)C (configuration not stated)	-24	-91*	?	-1%	?	-3
Cc1cc2c3c(c1)C(C)(c1ccccc1)CC(C)(C)N3C(=O)C21C(C#N)=C(N)OC2=C1C(=O)CC(C)(C)C2 (configuration not stated)	-8	?	23µM*	1%	21µM*	3
COCCN(C(=O)c1ccco1)c1nc(-c2ccccc2)cs1	2	20	?	0%	-1%	2
O=C(COC(=O)CNC(=O)c1ccccc1)NCCCc1ccccc1	-4	-2	3%	·	-3%	-6
N=c1n(Cc2ccccc2)c2ccccc2n1CC(O)COc1ccccc1 (configuration not stated)	4	-88*	6.5µM*	2%	7.3µM*	32
COc1ccc(-c2cn3nc(N4CCCC(C(=O)Nc5ccc(C)c(C)c5)C4)sc3n2)cc1 (configuration not stated)	2	·	12µM*	-2%	?	·
CCOC(=O)C1(Cc2cccc(Cl)c2)CCCN(C(=O)c2cccc(C)n2)C1 (configuration not stated)	6	0	?	-2%	?	0
O=C(Oc1ccc(N(Cc2cccs2)C2=NS(=O)(=O)c3ccccc32)cc1)c1ccccc1	4	7	23µM*	0%	?	23
O=C(Nc1nc2n(n1)C(c1ccccc1)C=C(c1ccccc1)N2)c1ccc(Cl)c([N+](=O)[O-])c1 (configuration not stated)	-15	·	12µM*	-3%	12µM*	·
Cc1ccc(C)c(Cn2c(C3CC(=O)N(c4ccccc4C)C3)nc3ccccc32)c1 (configuration not stated)	-4	·	21µM*	-3%	23µM*	·
